Data as given in PubChem BioAssay.
A number with no mark means an inactive call. The rule behind the calls is not given here.

test: blockers of DNA damage checkpoint Chk1 activation – imaging, HeLa, hydroxyurea, phospho-Chk1 nuclear intensity, primary screen (AID 1187); conditions: hydroxyurea-induced phospho-Chk1 immunofluorescence imaging, higher = more signal; note: test concentration not given here

Structure (SMILES) | z-score
C=CCN1C(=O)[C@@]2(Cc3ccccc31)N=C(c1ccc(OCCCO)cc1)O[C@H]2c1ccccc1 | -0.416
CC(C)C(O)C1C=CC2C(=O)N(c3ccccc3)C(=O)C2N1Nc1ccc([N+](=O)[O-])cc1 (stereo not drawn) | -0.404
COC(=O)[C@H](Cc1ccccc1)N[C@@H](/C=C/C1CC1)[C@H](O)Cc1ccccc1 | -0.295
O=C1O[C@H](c2ccccc2)[C@H](c2ccccc2)N2[C@H]1[C@@H](C(=O)N1CCCCCCC1)[C@]1(C(=O)Nc3ccc(C#CC4=CCCCC4)cc31)[C@H]2c1ccc(OCCO)cc1 | 1.04
CCOC(=O)C[C@H]1[C@H](OC(=O)c2ccc(C(=O)c3ccccc3)cc2)[C@@H](NC(=O)c2ccccc2)c2cc(OCCCO)ccc2N1C(=O)Cc1ccc(OC)cc1 | 0.134
COc1ccc([Si](C)(C)[C@H]2[C@H](CCO)O[C@@]3(C(=O)N(Cc4ccc(N(C=O)c5ccccc5)cc4)c4ccccc43)[C@@H]2C)cc1 | -0.123
CC(C)c1ccc(NN2C(C(O)c3ccc(B(O)O)cc3)C=CC3C(=O)N(c4ccccc4)C(=O)C32)cc1 (stereo not drawn) | -0.659
COc1ccc(CCNC(=O)[C@@]2(Sc3ccc(C)cc3)CC(=O)N(C3Cc4ccccc4C3)[C@@H]2c2ccc(CO)cc2I)cc1 | 0.684
COCCOC(=O)N1C(=O)[C@@]2(c3ccccc31)[C@H](c1ccc(O)cc1)N1[C@H](c3ccccc3)[C@H](c3ccccc3)OC(=O)[C@H]1[C@@H]2C(=O)Nc1nc2ccccc2s1 | 0.221
C=C(C(=O)CC[C@@H](OC(=O)c1cccnc1)c1ccccc1OCCO)C(C)C | 0.993
NCCCCCNC(=O)[C@@H]1C[C@@H]2C(=O)N[C@@H](Cc3ccccc3)C(=O)N2[C@@H]1c1ccc(O)cc1 | 0.204
CCCCCCc1nc(-c2ccc(OC)nc2)cc2c1[Si](C(C)C)(C(C)C)O[C@H]2c1ccccc1 | -0.722
C[N+](C)(C)CCCCNC(=O)[C@@H]1C[C@@H]2C(=O)N[C@@H](Cc3ccccc3)C(=O)N2[C@@H]1c1cccc(OCCO)c1 | 0.276
COc1cc2c(cc1O)C(c1cccs1)N(C)CC2 (stereo not drawn) | -0.628
C[C@@]1([C@@H](NC(=O)c2ccc(-c3ccccc3)cc2)c2ccc(Cl)cc2)C[C@H]1C1CCCCC1 | 0.861
Cc1ccc(S[C@]2(C(=O)O)CC(=O)N(C(C)C)[C@@H]2c2ccc(CO)cc2I)cc1 | 0.0562
CN1C(=O)C2C=CC(C(O)C3CC=CCC3)N(N(c3ccccc3)c3ccccc3)C2C1=O (stereo not drawn) | 0.0168
O=C1NC(=O)C2C1C=CC(C(O)c1cccs1)N2Nc1ccc(Cl)cc1Cl (stereo not drawn) | -0.45
C=CCC(OC(C)=O)[C@@H]1[C@@H](N(Cc2ccc(-c3ccccc3)cc2)C(=O)Cc2ccc(OC)cc2)c2cc(OCCCO)ccc2N1C(=O)Cc1ccc2ccccc2c1 (stereo partly drawn) | 0.325
CC(C)C[C@@H]1NC(=O)[C@@H]2C[C@H](C(=O)NCc3ccc(F)cc3)[C@H](c3cccc(OCCO)c3)N2C1=O | 0.554
C=CCC(OC(C)=O)[C@@H]1[C@@H](N(Cc2ccc(-c3ccccc3)cc2)C(=O)c2cccc3ccccc23)c2cc(OCCCO)ccc2N1C(=O)c1ccc(-c2ccccc2)cc1 (stereo partly drawn) | -0.234
CCCC[C@H]1OB(O)C[C@H]2C1=C(COC)Cn1c(=O)n(-c3ccccc3)c(=O)n12 | -0.639
O=C1NC(=O)C2C1C=CC(C(O)c1cc(C(F)(F)F)cc(C(F)(F)F)c1)N2Nc1ccccn1 (stereo not drawn) | 0.178
CC1CC/C=C\[C@H]2OC34C=CCN(Cc5ccccc5)C(=O)[C@H]3N(CCCO)C(=O)[C@@H]4C2C(=O)O1 (stereo partly drawn) | -0.491
C=C(CC1([C@@H](NP(=O)(c2ccccc2)c2ccccc2)[C@H]2C[C@@H]2CCCC)CC1)c1ccccc1 | 1.12
CC(C)N1C(=O)c2ccccc2[C@](C)(C(=O)NCCN2CCOCC2)[C@@H]1c1ccc(CO)cc1 | -0.332
[N-]=[N+]=NCc1ccccc1[C@@H]1OC(c2ccc(OCCCO)cc2)=N[C@]1(Cc1ccccc1)C(=O)NCC(O)CO (stereo partly drawn) | 0.117
Cc1ccc(S[C@]2(C(=O)NCCCN(C)C)CC(=O)N(Cc3ccccc3C(F)(F)F)[C@@H]2c2ccc(CO)cc2)cc1 | 0.135
